Rows were chosen to be rich in hits. Some 11% of all compounds tested hit in one or more screens of this group.
hNpr1 antagonist = blocks ANP-stimulated signaling of human Npr1 receptor | 76,000 tested, 1.6% active | Potency, µM (titrated, usually from 46.3 µM), actives largely listed as inhibitors | AID 1347048 | HEK293 hNpr1 GloSensor cGMP, ANP-stimulated luminescence | P16066; calls by dose curve; further: nearly all actives have a fitted effect of over 60% in size
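Compound pre-incubated 30 min at room temperature on GloSensor-loaded HEK293 cells stably carrying hNpr1 and the pGS-40F cGMP biosensor. Stimulation uses hNppA at 0.1 nM final; luminescence is taken at baseline and 20 min post-agonist.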
FLuc inh = inhibitors of firefly (Photinus pyralis) luciferase. P08659. purified P. pyralis luciferase, luminescence, biochemical. Potency, µM (titrated, usually from 115 µM), hits mostly inhibitors. 76,000 tested, 2.5% active. AID 1347043; further: nearly all actives have a fitted effect of over 65% in size
Target sequence (P08659 whole entry, looked up): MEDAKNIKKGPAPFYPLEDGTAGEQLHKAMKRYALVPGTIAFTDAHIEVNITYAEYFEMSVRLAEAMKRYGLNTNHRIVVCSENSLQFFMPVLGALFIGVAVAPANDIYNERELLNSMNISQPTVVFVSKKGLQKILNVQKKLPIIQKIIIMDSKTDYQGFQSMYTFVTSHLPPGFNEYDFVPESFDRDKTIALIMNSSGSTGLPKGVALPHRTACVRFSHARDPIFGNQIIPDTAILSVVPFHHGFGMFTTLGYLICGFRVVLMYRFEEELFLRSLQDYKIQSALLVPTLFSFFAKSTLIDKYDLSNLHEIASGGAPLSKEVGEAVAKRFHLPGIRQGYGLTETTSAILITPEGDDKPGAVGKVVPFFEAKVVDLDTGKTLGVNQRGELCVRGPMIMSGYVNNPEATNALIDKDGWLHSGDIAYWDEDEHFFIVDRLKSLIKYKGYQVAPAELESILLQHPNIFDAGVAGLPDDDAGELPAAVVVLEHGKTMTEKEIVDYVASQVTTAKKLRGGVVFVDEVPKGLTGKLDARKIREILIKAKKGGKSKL
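FLuc 10nM, D-luciferin 10uM, ATP 10uM, Mg acetate 10mM, Tris acetate pH 7.5, Tween/BSA; cpd qHTS; enzyme added last; CCD luminescence.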
3T3 cytotox = cytotoxic compounds in NIH 3T3 cells; NIH 3T3 viability, CellTiter-Glo ATP luminescence, 48-72 h; Potency, µM (doses to about 96.7 µM), actives largely listed as inhibitors; 94,000 tested, 4.3% active; further: nearly all actives have a fitted effect of over 55% in size
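Cytotoxicity was measured by CellTiter-Glo ATP luminescence after 48 or 72 h compound exposure at 37 °C. Mouse NIH 3T3 fibroblasts were seeded at 400 cells/well and dosed by 23 nL pin transfer.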
HEK cytotox = cytotoxic compounds in HEK 293 cells; HEK 293 viability, ATP luminescence (CellTiter-Glo), 48-72 h; Potency, µM (doses to about 115 µM), usual class: inhibitors; 94,000 tested, 6.6% active; AID 1345083; further: nearly all actives have a fitted effect of over 60% in size
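CellTiter-Glo luminescence (cellular ATP) was read after 48 or 72 hr of compound exposure at 37 degree Celsius. Cells were HEK 293 plated at 250 cells/well.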
Each line names hits and unclear results; the compound was inactive in the other large screens. Unless noted, the call rests on the fitted dose curve; in most records, active means well fitted curve in the direction sought with a large enough effect; inconclusive means small, poorly fitted or top-dose-only effect, or another doubt; inactive means no such curve, though single readings can be large; an effect the other way counts as inactive or inconclusive.

COC(=O)c1ccc(COCC2=CC(C)(C)Oc3ccc(OC)cc32)cc1	3T3 cytotox inconclusive, HEK cytotox 35µM (no result: hNpr1 antagonist, FLuc inh)
CC(=O)NC1(C)CCN(Cc2ccc(-c3cccc(F)c3)cc2)C1 (centres undefined)	3T3 cytotox 89µM, HEK cytotox inconclusive
O=C(c1ccccc1F)N1CCCN(CCn2nc3n(c2=O)CCCC3)CC1	none (no result: hNpr1 antagonist, FLuc inh)
O=C(c1cccc2cnccc12)N1CCCC2(C=Cc3ccccc3O2)CC1 (centres undefined)	3T3 cytotox inconclusive, HEK cytotox 44.7µM
CC(C)c1ccc(CNC(=O)c2cc3n(n2)CC(c2ccc(Cl)cc2)OC3)cc1 (centres undefined)	3T3 cytotox 28µM, HEK cytotox 32µM
COCCn1ncc(N2CCC(C(=O)N3CCC(N(C)Cc4cccc(Cl)c4)CC3)C2)cc1=O (centres undefined)	HEK cytotox inconclusive
Cc1noc2c(-c3cccnc3NCCN(C)C)cc(-c3ccccc3)nc12	3T3 cytotox 45µM, HEK cytotox 89µM
Cc1ccccc1NC(=O)CC[C@H]1NC(=O)c2ccccc2NC1=O	none
Cc1cc(F)ccc1OC1CN(C(=O)c2ccccn2)C1	FLuc inh 50µM, 3T3 cytotox inconclusive, HEK cytotox inconclusive
O=C(C1CC1)N1CCC(C(=O)N2CCC(N3Cc4ccccc4C3=O)CC2)CC1	none (no result: hNpr1 antagonist, FLuc inh)
CCn1ccnc1CN1CCCC1C(=O)Nc1ccc(-c2cccc(F)c2)cc1 (centres undefined)	3T3 cytotox inconclusive, HEK cytotox 35µM
COc1cccc(-c2ccc(C(=O)N3CCC(NC(=O)c4ccccc4Cl)CC3)cc2)c1	3T3 cytotox inconclusive, HEK cytotox 40µM (no result: hNpr1 antagonist, FLuc inh)
O=C1N(CC2CCOCC2)CCOC12CCN([S+](=O)([O-])c1cccs1)CC2	3T3 cytotox inconclusive
Nc1ccc2ncnc(N3CCCC3)c2c1	HEK cytotox inconclusive
COc1ccc(Nc2ccnc(N3CCC(C(=O)N4CCN(Cc5ccccc5)CC4)CC3)n2)cc1	3T3 cytotox inconclusive, HEK cytotox 32µM (no result: hNpr1 antagonist, FLuc inh)
CN(C)c1ncc2c(n1)C(C)(C(=O)Nc1cccc(F)c1)CCC2 (centres undefined)	3T3 cytotox inconclusive, HEK cytotox inconclusive
Cn1ncc2c(C(=O)N3CCCCC3)cc(-c3ccccc3C(F)(F)F)nc21	HEK cytotox inconclusive (no result: hNpr1 antagonist, FLuc inh)
CCCCc1cc(C[C@@H]2C[C@H](NC(=O)c3ccco3)C2(C)C)no1	3T3 cytotox inconclusive, HEK cytotox inconclusive
CN1CCC2(C1)CN(CC1CC1)c1ccc(C(=O)NC3CCCCC3)cc12 (centres undefined)	3T3 cytotox 79µM, HEK cytotox 89µM
O=C(c1ccccc1Cl)N1CCCC(C(=O)N2CCC(c3nc4ccncc4[nH]3)CC2)C1 (centres undefined)	none (no result: hNpr1 antagonist, FLuc inh)
Cc1noc2nc(C(C)C)cc(C(=O)NC3CCCc4c3[nH]c3c(Cl)cccc43)c12 (centres undefined)	3T3 cytotox inconclusive, HEK cytotox 35µM
O=C(c1ccccc1Cl)N1CCC2(CC1)NC(=O)N(Cc1ccc(F)cc1)C2=O	hNpr1 antagonist inconclusive, 3T3 cytotox inconclusive, HEK cytotox inconclusive
COc1ccc(C(CC(=O)NCc2ccccc2)c2c[nH]c3ccccc23)cc1OC (centres undefined)	none
Cc1ccc(CN2CCC(CNC(=O)NC(C)C)C2)cc1C (centres undefined)	HEK cytotox inconclusive
CC1(C)C(=O)N(Cc2ccccc2)[C@H]2CN(CC3CCOC3)C[C@H]2[S+]1(=O)[O-] (some centres undefined)	3T3 cytotox 89µM
O=C(Cc1c[nH]c2ccccc12)N1CCC(N2C(=O)C(O)C23CCCCC3)CC1 (centres undefined)	none
COc1cccc(C(=O)N2CCCC2C(=O)N2CCC(N3Cc4ccccc4C3=O)CC2)c1 (centres undefined)	none (no result: hNpr1 antagonist, FLuc inh)
CC(C)(C)CC(=O)Nc1nc2c(s1)C[C@@H]1[C@](C)(CO)[C@H](O)CC[C@@]1(C)[C@@H]2CC(=O)NC1CCCCC1	3T3 cytotox 79µM, HEK cytotox inconclusive
N#Cc1cccc(NC(=O)O[C@@H]2CO[C@H]3[C@@H]2OC[C@@H]3Nc2nccc(-c3ccc4c(c3)OCO4)n2)c1	3T3 cytotox inconclusive, HEK cytotox 28.2µM
COc1ncccc1-c1n[nH]c2c1CC(=O)N(Cc1ccccc1)C2	3T3 cytotox 25.1µM
COC(=O)CNC(=O)c1nc2cccnc2n(Cc2ccc(OC)cc2)c1=O	none (no result: hNpr1 antagonist, FLuc inh)

From PubChem
